# In all, about 33,000 sequences were measured (“E-score (-0.5 to 0.5)”: median about -0.011, highest 2% from about 0.28 on). Many of the other results were omitted from the sample, so the highest values are more common in it than they were.
# Biological target: T1, Gcr1 (UniProt P07261)
# T1 sequence: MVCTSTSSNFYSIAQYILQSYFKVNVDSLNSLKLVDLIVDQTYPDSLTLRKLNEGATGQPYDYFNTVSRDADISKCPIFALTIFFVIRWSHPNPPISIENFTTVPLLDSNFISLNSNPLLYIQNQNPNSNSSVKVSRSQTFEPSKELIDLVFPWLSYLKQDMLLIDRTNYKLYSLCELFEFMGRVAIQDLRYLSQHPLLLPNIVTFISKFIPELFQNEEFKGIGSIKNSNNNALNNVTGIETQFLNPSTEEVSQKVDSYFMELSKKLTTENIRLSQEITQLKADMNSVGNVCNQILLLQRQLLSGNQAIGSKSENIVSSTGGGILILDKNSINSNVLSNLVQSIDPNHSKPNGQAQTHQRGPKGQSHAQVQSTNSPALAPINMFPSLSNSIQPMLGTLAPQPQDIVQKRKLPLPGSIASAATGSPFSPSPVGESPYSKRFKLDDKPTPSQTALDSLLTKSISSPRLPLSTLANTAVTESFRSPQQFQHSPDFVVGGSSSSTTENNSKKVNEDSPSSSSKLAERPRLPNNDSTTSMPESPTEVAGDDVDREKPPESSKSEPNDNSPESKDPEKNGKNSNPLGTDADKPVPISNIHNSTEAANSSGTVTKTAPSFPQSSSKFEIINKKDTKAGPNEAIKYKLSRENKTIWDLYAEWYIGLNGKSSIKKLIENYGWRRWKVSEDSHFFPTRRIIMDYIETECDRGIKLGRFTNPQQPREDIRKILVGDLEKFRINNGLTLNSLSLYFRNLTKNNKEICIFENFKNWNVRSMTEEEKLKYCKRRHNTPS
# Assay: PBM E-score (8-mer binding enrichment) (E-score (-0.5 to 0.5)); higher = stronger / more preferred TF binding
# Settings: protein concentration: 100 nM; construct: GST-full length
# Protocol: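 Universal 'all 10-mer' protein binding microarrays (Agilent AMADID 015681) probed with GST-tagged S. cerevisiae TFs (full-length or DBD) made by in vitro transcription/translation (PURExpress), about 100-200 nM. Bound TF was detected with fluorescent anti-GST. Each ungapped 8-mer (which stands for itself and its reverse complement) is scored by the PBM enrichment score (E-score), a modified Wilcoxon-Mann-Whitney statistic from -0.5 to +0.5, computed with the Universal PBM Analysis Suite. Scale: above 0.35 generally sequence-specific binding.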
row,Sequence,PBM E-score
1,AACTACTC,0.0802
2,ATTCCGTC,0.0616
3,CATTGAAG,-0.12
4,AAATGCTT,-0.208
5,AAGCCTTC,-0.191
6,AATAATGA,0.0865
7,AAGGAAGC,0.452
8,ACCTATAT,0.194
9,CCTTTCAG,-0.117
10,GAGGACGC,0.289
11,AGTGTCCA,0.057
12,AAGAATCC,0.391
13,GTAAAGAC,-0.129
14,CAGGAACC,0.32
15,AATGCCAA,0.042
16,CGGGGTCA,-0.096
17,CTTTTGAA,0.1
18,ACTTCCTA,0.245
19,GAGCTAGC,-0.122
20,GACGGACA,-0.264
21,CCTATAGA,0.286
22,ACCAACGG,-0.0789
23,GCGAATTA,-0.00089
24,ACTATTTA,0.293
25,ATAAGACG,0.192

row,Sequence,PBM E-score
1,AGCCGTGG,-0.108
2,ATCGCCGG,0.123
3,AGGCAACC,0.0186
4,CAGCTGCC,0.352
5,GAAAACGC,-0.167
6,TAATCCAA,0.134
7,CCGCAACA,-0.0641
8,CCATCTAA,0.0606
9,CCTAAAGG,0.0292
10,ATCAGGAG,0.0606
11,AGGCACCG,0.04
12,ATCCGGAC,-0.106
13,CTGGAAAC,0.196
14,GCAGCCAC,0.383
15,GTCAGGTA,0.091
16,AGCTGCAT,-0.077
17,CCGGACGC,0.31
18,ACACGCCT,-0.087
19,ATGCGCCC,0.0661
20,AGTTCCAT,-0.107
21,CGTTCCAC,0.0103
22,CGGTGCCA,0.00263
23,CAGGTATC,0.311
24,CAGGCCCG,-0.263
25,AGGAACCG,0.139

row,Sequence,PBM E-score
1,ATTCCAAT,0.299
2,CGGGCAGA,-0.0209
3,CGGAATCA,0.0684
4,AAGGAATA,-0.159
5,CAGGATGC,0.446
6,CCAGTTAG,0.0191
7,CGGCGCCC,0.359
8,TAGCCCCA,0.139
9,CCTAGGTC,-0.17
10,ACTTCCTG,0.319
11,CCGATACA,0.0692
12,GAAGAGCA,-0.0362
13,AAATGGCT,0.0656
14,AGAAGCTA,0.338
15,CGGAACCA,0.114
16,GACAGGAA,0.316
17,AAGTAGCT,0.208
18,CAGGCAGA,-0.0141
19,AAACAAGG,0.16
20,AGGCACCT,0.16
21,CGCTTCCC,0.273
22,CATTTACG,0.0351
23,AGCGTCAC,-0.078
24,TAGAAGAA,0.352
25,TCGGGGCA,0.161

row,Sequence,PBM E-score
1,GCGGAAGA,-0.195
2,AGTTGAAT,-0.0577
3,GGCGGGAA,0.0372
4,CTCTCCAA,-0.0761
5,CTCTATTA,0.154
6,ACGCAGCA,-0.0163
7,CACCGAGA,-0.00934
8,GCCAGCTA,-0.135
9,AGCCTCTA,0.0722
10,CGAAACAC,0.13
11,CGACGCCA,0.157
12,AGCTTCAG,-0.19
13,CTGGCGCA,-0.119
14,AGAGGAAC,0.177
15,CTTCCTCA,0.264
16,AGGCATCC,0.387
17,CAAAGAAG,0.184
18,CTCGGTAA,-0.22
19,AGCGCCTA,0.164
20,TAGTATGA,0.0561
21,AGGGATAT,-0.234
22,GCCAGCCA,-0.0514
23,AGGGAGCG,0.0432
24,GACGCCCC,0.0383
25,AGTAGACT,-0.048

row,Sequence,PBM E-score
1,GCTGCCTA,0.305
2,GAGGTGCC,0.281
3,ACCTCTAA,0.16
4,GCCACTGA,0.237
5,CTCCAAGA,0.0262
6,GGGCACCC,0.321
7,AGCAACCC,0.00142
8,GATTCGCC,0.0655
9,AGCTTACG,0.0302
10,AGGCTGGA,-0.133
11,ACTGCTAA,-0.0287
12,AGCTTCGC,0.173
13,AACACCTT,-0.0171
14,TAAAGGAA,0.314
15,AATCCGTC,-0.0275
16,AATGCTCT,-0.112
17,CGCTCGAC,-0.094
18,AAGTTCCT,0.163
19,CTGGCAGA,0.0263
20,ACAAGCTA,-0.0171
21,GATACGCA,0.247
22,AGTCCCGA,-0.15
23,AGAGTCCC,0.0617
24,ATTTTACC,0.0326
25,CTGGTTCC,0.34

row,Sequence,PBM E-score
1,ATGGCTGC,0.168
2,AAATCCAT,0.129
3,AAGAAGAG,0.237
4,TTGTGAAA,0.0169
5,CTGGGGTA,-0.0593
6,GCACCCAC,0.397
7,AGGCTTCA,-0.0957
8,CTAGCTGC,0.161
9,AGTGGATC,0.286
10,ATTGGAAA,0.0513
11,GATTTCAC,-0.0263
12,CGGGAGCC,0.337
13,AATACTGA,0.0152
14,ACGGGAAG,0.112
15,AGCGTCCC,0.347
16,AGAAGCTG,0.348
17,GAATGGCC,-0.116
18,GCACCCTA,0.297
19,ATTAAGGG,0.0551
20,AGCTAAAC,-0.126
21,CACGGAAC,0.0756
22,CGCGAACA,-0.00841
23,AGTGGAAC,0.364
24,CATCGACG,-0.0993
25,GCACCAAC,0.197

row,Sequence,PBM E-score
1,GGGTTCCA,0.419
2,CGGGCATC,0.282
3,GATGCCCC,0.248
4,ATGAACAC,0.0906
5,AACGCCTA,-0.0917
6,ATGTCTAA,-0.0649
7,ATTCCGGA,0.197
8,GGATGCTA,0.44
9,GCCTTCAC,-0.0793
10,CCCGGGTA,-0.031
11,AATGGAAT,0.301
12,GGCGTCAA,-0.0289
13,TAAGCGGA,-0.143
14,AGCTTCTC,0.25
15,ACACGCAA,0.127
16,AGGCCTAA,-0.0235
17,CTGCGACA,-0.106
18,CATTCCAA,0.0418
19,CACTTCCA,0.312
20,CAAGGAAG,0.143
21,CGACCGTC,-0.41
22,AATTCGAT,-0.0107
23,AGATAACA,-0.0519
24,ACACCAGC,-0.126
